# Assay results as given in PubChem BioAssay (NCATS).
# Values joined by “and” are separate entries in the source; they are usually repeats but may differ in a detail not shown here. Identical values can stand only once. Inconclusive results are not listed. Entries that show only a call come without a potency. Active and inactive are the calls of the source. Unless noted, the call rests on the fitted dose curve; in most records, active means well fitted curve in the direction sought with a large enough effect; inconclusive means small, poorly fitted or top-dose-only effect, or another doubt; inactive means no such curve, though single readings can be large; an effect the other way counts as inactive or inconclusive.
# What was measured:
# [1] = molecular target: Cytochrome P450 3A4 (Homo sapiens) (UniProt P08684); test: qHTS Assay for Activators of Cytochrome P450 3A4 (AID 885); further: nearly all actives have a fitted effect of over 65% in size
# Chain of Cytochrome P450 3A4 (Homo sapiens) (P08684 whole entry, looked up): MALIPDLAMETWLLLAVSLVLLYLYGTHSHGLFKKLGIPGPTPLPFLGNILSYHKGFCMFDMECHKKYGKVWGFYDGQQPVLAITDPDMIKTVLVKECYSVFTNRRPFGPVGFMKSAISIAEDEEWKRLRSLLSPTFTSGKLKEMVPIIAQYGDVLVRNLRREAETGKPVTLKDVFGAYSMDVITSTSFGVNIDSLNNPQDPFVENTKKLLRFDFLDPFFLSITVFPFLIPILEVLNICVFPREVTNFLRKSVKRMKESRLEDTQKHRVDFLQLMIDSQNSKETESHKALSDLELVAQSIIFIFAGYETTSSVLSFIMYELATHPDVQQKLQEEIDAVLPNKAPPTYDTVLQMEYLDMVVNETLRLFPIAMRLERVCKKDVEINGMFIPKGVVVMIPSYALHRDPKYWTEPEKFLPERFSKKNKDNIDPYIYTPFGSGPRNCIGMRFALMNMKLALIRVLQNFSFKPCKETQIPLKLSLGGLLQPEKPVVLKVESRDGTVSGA
# How it was run: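 Signal was normalized against complete inhibition by 57 uM ketoconazole. The reaction used 20nM CYP3A4 with 25uM Luciferin-PPXE, 10-min compound preincubation and a 60-min NADPH-supported step at RT.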
# [2] = system: Zika virus NS2B-NS3 protease; test: Primary screen GU AMC qHTS for Zika virus inhibitors (AID 1347154); further: nearly all actives have a fitted effect of over 70% in size
# How it was run: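 Fluorogenic AMC-substrate cleavage by noncovalent NS2B-NS3 protease complex (25 nM, pH 8.0 Tris buffer with Tween 20) followed for 15 minutes at room temperature (~20% conversion). Percent inhibition from ex340/em450 signal change, fitted by 4-parameter Hill equation.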
# [3] = Primary qHTS for small molecule stabilizers of the endoplasmic reticulum resident proteome: Secreted ER Calcium Modulated Protein (SERCaMP) assay (AID 1508630)
# How it was run: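 GLuc-SERCaMP-expressing SH-SY5Y cells, pretreated 16 h with compound, are challenged with thapsigargin to empty ER calcium stores; after 4 h, coelenterazine is added directly to the medium and luminescence is imaged.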
# [4] = AP1 Signaling Pathway (AID 357; active means well fitted curve in either direction with a large enough effect, not every such curve was filed as active;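 further: ME-180 reporter cells stimulated with EGF at its EC50 level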); conditions: ME-180 AP-1-bla reporter, EGF-induced, beta-lactamase ratio, 5 h
# How it was run: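 Read-out was the 460nm/530nm emission ratio (excitation 405nm) after CCF4 loading for 2.5 hours at room temperature. Cells carried an AP-1-driven beta-lactamase reporter, were stimulated with EC50 EGF plus compound for 5 hours, and AC50 values came from titrations.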
# [5] = NFAT Signaling Pathway (AID 444; active means well fitted curve in either direction with a large enough effect, not every such curve was filed as active;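 further: carbachol stimulus at about its EC50 of 1 µM final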); conditions: Jurkat NFAT-bla M1, carbachol, beta-lactamase ratio, 5 h
# How it was run: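 Read-out: CCF4 FRET ratio (460 nm/530 nm) after 1 h RT dye loading, used for %activity and AC50 from titration series. Cells: Jurkat NFAT-β-lactamase/M1 line, treated with compound plus 1 uM carbachol for 5 h, 37 °C.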
# [6] = Stat Signaling Pathway (AID 446; active means well fitted curve in either direction with a large enough effect, not every such curve was filed as active;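 further: ME-180 cervical cancer cells given 40 pM IL-6 alongside compound; SIE-controlled beta-lactamase reporter measured as 460/530 nm FRET emission ratio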); conditions: ME-180 SIE beta-lactamase reporter, IL-6 stimulated, 5 h
# How it was run: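 Reporter line: ME-180 cervical carcinoma, SIE-beta-lactamase. Treatment: compound with 40 pM IL-6, 5 hrs, 37 C, in low-serum OPTI-MEM with 10 mM HEPES pH 7.3. Detection: 460/530 nm fluorescence.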
# [7] = molecular target: Glucocorticoid receptor (Homo sapiens) (UniProt P04150); test: GR-GFP Redistribution (AID 450;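 active means compounds whose dose series gives a full or clear partial fitted curve of increased nuclear translocation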; further: potency means the concentration at half of the fitted maximal effect); conditions: U2OS GR-GFP nuclear translocation, laser cytometry, 2 h
# Chain of Glucocorticoid receptor (Homo sapiens) (P04150 whole entry, looked up, the tested form may be a part): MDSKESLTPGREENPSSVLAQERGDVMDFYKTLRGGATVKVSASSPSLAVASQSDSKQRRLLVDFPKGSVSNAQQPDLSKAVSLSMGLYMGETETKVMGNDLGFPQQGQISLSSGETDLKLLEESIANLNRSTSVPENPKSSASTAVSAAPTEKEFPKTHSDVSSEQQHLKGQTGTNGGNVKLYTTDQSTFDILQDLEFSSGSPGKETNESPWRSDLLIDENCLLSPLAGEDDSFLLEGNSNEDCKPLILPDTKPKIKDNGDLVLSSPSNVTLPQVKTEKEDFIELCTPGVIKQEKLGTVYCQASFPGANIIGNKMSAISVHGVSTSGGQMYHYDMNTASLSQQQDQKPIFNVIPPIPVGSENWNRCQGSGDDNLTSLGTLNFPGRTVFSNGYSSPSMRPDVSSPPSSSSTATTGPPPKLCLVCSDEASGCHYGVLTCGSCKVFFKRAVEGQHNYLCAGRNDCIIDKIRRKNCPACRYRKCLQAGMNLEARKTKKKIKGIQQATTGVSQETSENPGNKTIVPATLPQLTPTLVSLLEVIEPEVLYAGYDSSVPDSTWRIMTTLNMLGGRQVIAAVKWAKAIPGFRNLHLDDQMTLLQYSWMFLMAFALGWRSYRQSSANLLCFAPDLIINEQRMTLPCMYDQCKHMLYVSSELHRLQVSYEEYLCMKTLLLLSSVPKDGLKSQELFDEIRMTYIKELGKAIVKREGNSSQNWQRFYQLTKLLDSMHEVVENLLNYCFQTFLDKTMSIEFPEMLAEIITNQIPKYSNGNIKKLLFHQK
# [8] = molecular target: Mitogen-activated protein kinase 10 (Mus musculus) (UniProt Q61831); test: JNK3 AlphaScreen Assay (AID 530; active means well fitted curve in either direction with a large enough effect, not every such curve was filed as active;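 further: kinase came from lysate of stimulated human HepG2 cells; signal reports phosphorylation of biotinylated GST-cJun 1-79 at Ser73 with 10 µM ATP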)
# How it was run: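 Room-temperature AlphaScreen kinase assay; pre-activated HepG2 lysate as JNK3 source, biotin-GST-cJun(1-79) substrate, 10 uM ATP, compound 15 min preincubation.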
# [9] = molecular target: 3',5'-cyclic-AMP phosphodiesterase 4B (Homo sapiens) (UniProt Q07343); test: qHTS Assay for Inhibitors of PDE-IV (AID 607; active means well fitted activation curve with a large enough effect in the main read-out, with a control signal flat, not every such curve was filed as active)
# Chain of 3',5'-cyclic-AMP phosphodiesterase 4B (Homo sapiens) (Q07343 whole entry, looked up): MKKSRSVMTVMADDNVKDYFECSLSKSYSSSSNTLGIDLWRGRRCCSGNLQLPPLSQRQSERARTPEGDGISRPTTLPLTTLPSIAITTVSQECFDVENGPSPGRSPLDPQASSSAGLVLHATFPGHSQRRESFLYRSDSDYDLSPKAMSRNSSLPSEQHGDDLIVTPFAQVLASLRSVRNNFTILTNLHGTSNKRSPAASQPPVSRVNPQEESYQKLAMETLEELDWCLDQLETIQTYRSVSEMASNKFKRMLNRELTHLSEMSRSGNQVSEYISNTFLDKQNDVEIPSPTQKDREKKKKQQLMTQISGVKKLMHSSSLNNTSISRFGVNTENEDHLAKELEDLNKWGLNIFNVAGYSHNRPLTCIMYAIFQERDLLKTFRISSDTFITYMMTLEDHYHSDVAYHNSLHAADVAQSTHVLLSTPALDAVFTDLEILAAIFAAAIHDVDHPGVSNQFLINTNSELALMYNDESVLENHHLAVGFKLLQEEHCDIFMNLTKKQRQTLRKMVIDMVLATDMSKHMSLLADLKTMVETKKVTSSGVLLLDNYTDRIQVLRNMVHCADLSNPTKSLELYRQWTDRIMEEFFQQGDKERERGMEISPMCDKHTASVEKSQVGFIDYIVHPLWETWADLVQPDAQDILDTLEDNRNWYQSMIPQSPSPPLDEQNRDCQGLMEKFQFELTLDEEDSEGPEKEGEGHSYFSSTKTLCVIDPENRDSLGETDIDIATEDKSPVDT
# How it was run: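 Cell-based read-out of cAMP via a modified cyclic nucleotide-gated channel and membrane potential dye (535/590 nm) in HEK293 cells expressing PDE4 endogenously. Compounds tested up to 22.9 uM final; 100 uM RO 20-1724 reference.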
# [10] = molecular target: Guanine nucleotide-binding protein G(i) subunit alpha-1 (Homo sapiens) (UniProt P63096); test: qHTS Assay for Inhibitors of RGS12 GoLoco Motif Activity (Green Fluorophore) (AID 879);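 further: negative values mean loss of peptide binding seen as reduced polarization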
# Chain of Guanine nucleotide-binding protein G(i) subunit alpha-1 (Homo sapiens) (P63096 whole entry, looked up): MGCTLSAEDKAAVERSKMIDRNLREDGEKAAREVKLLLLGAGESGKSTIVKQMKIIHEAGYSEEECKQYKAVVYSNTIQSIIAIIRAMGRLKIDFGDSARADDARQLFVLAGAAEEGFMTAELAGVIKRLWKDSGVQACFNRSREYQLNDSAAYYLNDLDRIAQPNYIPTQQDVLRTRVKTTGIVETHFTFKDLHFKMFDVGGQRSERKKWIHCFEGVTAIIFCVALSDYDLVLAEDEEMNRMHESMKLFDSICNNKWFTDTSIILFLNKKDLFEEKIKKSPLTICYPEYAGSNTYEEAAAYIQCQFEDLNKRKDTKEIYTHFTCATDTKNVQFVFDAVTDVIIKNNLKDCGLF
# How it was run: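 Fluorescence polarization assay: 50 nM Gαi1 with 10 nM FITC-labeled RGS12 GoLoco peptide in 10 mM Tris pH 7.5, 150 mM NaCl, 0.1 mM GDP, 0.05% NP40, 10 min at room temperature with compound.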
# [11] = Confirmation and Secondary Assay for Modulators of Hemoglobin Beta Chain Splicing at IVS2 654 locus (AID 910);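 further: HeLa cells stably carrying EGFP split by mutant beta-globin IVS2-654 intron; per-well total GFP intensity by laser scanning cytometry after 2-day treatment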
# How it was run: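 Readout: per-well total peak green fluorescence (488 nm ex, 500–520 nm em) from objects 5–250 µm, reflecting correct splicing of an EGFP-654 reporter. Compounds were applied for 2 days at 37 °C to overnight-plated HeLa EGFP-654 cells; controls were DMSO and 500 nM IVS2-654 PNA.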
# [12] = Confirmation and Secondary Assay for Modulators of Hemoglobin Beta Chain Splicing at IVS2 705 locus (AID 930);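 further: HeLa cells stably expressing the EGFP-705 splicing reporter; GFP fluorescence per well restored by corrected splicing of the IVS2-705 intron in EGFP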
# How it was run: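 Fluorescence gain (488 nm laser, 500-520 nm PMT) reflects restored correct splicing of a mutant IVS2-705 intron inside EGFP in stably transfected HeLa cells after 2-day compound treatment.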
# [13] = molecular target: Muscarinic acetylcholine receptor M1 (Rattus norvegicus) (UniProt P08482); test: qHTS Assay for Antagonists of Acetylcholine Muscarinic M1 Receptor: Kinetic Measurement of Intracellular Calcium Response (AID 943);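 further: Fluo-4 calcium signal as peak divided by basal fluorescence over 4 min; nearly all actives have a fitted effect of over 75% in size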
# Chain of Muscarinic acetylcholine receptor M1 (Rattus norvegicus) (P08482 whole entry, looked up): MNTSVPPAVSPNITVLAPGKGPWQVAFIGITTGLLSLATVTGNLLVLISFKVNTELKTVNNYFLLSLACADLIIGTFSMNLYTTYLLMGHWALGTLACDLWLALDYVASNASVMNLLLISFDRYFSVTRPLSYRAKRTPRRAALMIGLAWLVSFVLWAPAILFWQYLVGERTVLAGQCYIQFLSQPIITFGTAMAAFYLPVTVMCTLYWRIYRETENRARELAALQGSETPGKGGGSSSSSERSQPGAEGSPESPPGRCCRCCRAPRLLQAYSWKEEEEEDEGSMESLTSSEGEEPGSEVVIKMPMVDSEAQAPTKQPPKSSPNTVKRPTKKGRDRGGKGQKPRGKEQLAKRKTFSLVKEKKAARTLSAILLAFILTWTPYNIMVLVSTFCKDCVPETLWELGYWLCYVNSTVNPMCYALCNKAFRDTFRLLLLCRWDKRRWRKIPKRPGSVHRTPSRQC
# How it was run: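 Intracellular calcium flux, recorded with Fluo-4 in a kinetic plate reader, served as signal; the response to carbachol at EC80 (100 nM final) was taken as maximal over minimal fluorescence after a 10 min compound pre-incubation in rat M1-CHO cells.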
# [14] = molecular target: Muscarinic acetylcholine receptor M1 (Rattus norvegicus) (UniProt P08482); test: qHTS Assay for Antagonists of Acetylcholine Muscarinic M1 Receptor: Measurement of IP-One Response (AID 944); further: nearly all actives have a fitted effect of over 75% in size
# How it was run: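 Steps: plate transfected CHO-M1 cells overnight; add test compound, 10 min; add carbachol (200 nM, EC80) in stimulation buffer with LiCl; incubate 30 min; add labelled IP1 tracer and anti-IP1 antibody in lysis buffer; read HTRF after 10 min.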
# [15] = molecular target: Pyruvate kinase (Leishmania mexicana) (UniProt Q27686); test: qHTS Validation Assay for Inhibitors of Leishmania Mexicana Pyruvate Kinase (AID 945)
# How it was run: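 Compounds are tested as eight-point concentration series. Reactions contain 0.2 nM LmPYK E451W, 0.5 mM PEP, 0.1 mM ADP, 7 mM MgCl2 and 50 mM KCl at pH 7.2, run 1 h at room temperature, then read by PKLight luminescence.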
# [16] = molecular target: Pyruvate kinase PKM (Homo sapiens) (UniProt P14618); test: qHTS Assay for Activators of Human Muscle Pyruvate Kinase (AID 954; active means well fitted curve in the direction sought with a large enough effect, not every such curve was filed as active)
# How it was run: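 Human PKM2 activity is measured as ATP generation, detected by luciferase-coupled luminescence. The enzyme (0.1 nM) acts on 0.5 mM PEP and 0.1 mM ADP for 1 h at ambient temperature; data are normalized to uninhibited and full-inhibition wells.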
# [17] = molecular target: Alpha-galactosidase A (Homo sapiens) (UniProt P06280); test: Counterscreen for Glucocerebrosidase Inhibitors: qHTS Assay for Human alpha-Galactosidase at pH 4.5 (AID 992)
# How it was run: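 Quantitative HTS: compounds tested from 0.7 nM up to 77 uM against 2 nM enzyme with 80 uM 4-MU alpha-D-galactopyranoside. The 20 min room-temperature reaction is stopped with 1M NaOH/1M glycine, pH 10.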
# [18] = molecular target: alpha-glucosidase (Oryza sativa, rice) (UniProt Q653V4); test: Counterscreen for Glucocerebrosidase Inhibitors: qHTS Assay for Rice alpha-Glucosidase at pH 5.0 (AID 997)
# How it was run: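 Rice alpha-glucosidase (4 nM final) with 400 uM 4-methylumbelliferyl-alpha-D-glucopyranoside in citrate buffer pH 5.0, 20 min at room temperature, stopped at pH 10; fluorescence 365/440 nm, compounds 0.7 nM–77 uM, AC50 from Hill fits.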
# [19] = qHTS Assay for Lipid Storage Modulators (AID 1519; calls by dose curve); conditions: Drosophila S3 cells, BODIPY lipid droplet/cell ratio, laser cytometry, cells loaded with oleic acid
# How it was run: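 Cells seeded at 5,000 per well were treated with compounds over a concentration series and loaded with oleic acid (400 uM, as added). Lipid droplet fluorescence (488 nm excitation, 500-530 nm channel) was read by laser-scanning cytometry and normalized to 20 uM Triacsin C.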
# [20] = molecular target: DNA dC->dU-editing enzyme APOBEC-3G (Homo sapiens) (UniProt Q9HC16); test: qHTS for inhibitors of Vif-A3G interactions: Validation (AID 588379)
# Chain of DNA dC->dU-editing enzyme APOBEC-3G (Homo sapiens) (Q9HC16 whole entry, looked up): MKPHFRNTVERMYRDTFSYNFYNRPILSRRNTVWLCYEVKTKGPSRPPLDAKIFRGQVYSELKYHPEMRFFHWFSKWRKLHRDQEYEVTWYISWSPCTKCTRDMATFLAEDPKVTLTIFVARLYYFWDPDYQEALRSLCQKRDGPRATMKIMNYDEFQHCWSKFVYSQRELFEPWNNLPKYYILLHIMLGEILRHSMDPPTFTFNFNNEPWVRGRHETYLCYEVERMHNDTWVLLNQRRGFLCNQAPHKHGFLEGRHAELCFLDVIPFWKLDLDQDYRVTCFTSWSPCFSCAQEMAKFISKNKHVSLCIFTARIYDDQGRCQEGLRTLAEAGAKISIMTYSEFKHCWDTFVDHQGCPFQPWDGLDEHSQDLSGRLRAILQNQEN
# How it was run: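 HeLa cells stably expressing Vif and A3G-eYFP, 700 cells/well, incubated overnight at 37 deg C, then exposed to compound overnight at 37 deg C. Inhibition of Vif-mediated degradation read as increased yellow fluorescence (Ex 488/Em 500-530) by laser-scanning cytometry.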
# [21] = molecular target: Cytochrome P450 1A2 (Homo sapiens) (UniProt P05177); test: p450-cyp1a2 (AID 410; calls by dose curve; further: potency means the concentration at half of the fitted maximal effect)
# Chain of Cytochrome P450 1A2 (Homo sapiens) (P05177 whole entry, looked up): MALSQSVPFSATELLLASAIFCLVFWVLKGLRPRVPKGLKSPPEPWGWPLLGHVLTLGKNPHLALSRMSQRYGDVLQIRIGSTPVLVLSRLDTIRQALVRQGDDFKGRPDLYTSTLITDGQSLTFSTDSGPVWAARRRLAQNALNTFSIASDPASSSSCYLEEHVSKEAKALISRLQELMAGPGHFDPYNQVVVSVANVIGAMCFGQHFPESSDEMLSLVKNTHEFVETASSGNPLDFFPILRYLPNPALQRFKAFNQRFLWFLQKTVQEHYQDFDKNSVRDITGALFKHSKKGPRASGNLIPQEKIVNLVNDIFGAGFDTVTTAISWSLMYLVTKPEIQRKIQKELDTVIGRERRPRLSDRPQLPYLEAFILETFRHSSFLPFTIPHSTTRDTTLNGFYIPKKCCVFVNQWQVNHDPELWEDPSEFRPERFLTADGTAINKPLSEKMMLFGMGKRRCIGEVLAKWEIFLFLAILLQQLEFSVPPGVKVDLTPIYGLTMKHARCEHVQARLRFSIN
# How it was run: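 Inhibition was calculated relative to 57 uM furafylline (full inhibition). The reaction used human CYP1A2 at 20nM with Luciferin-ME at its Km, 100uM, driven by an NADPH-regenerating system for 60 min at room temperature.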
# [22] = molecular target: Glucocorticoid receptor (Homo sapiens) (UniProt P04150); test: GR-EFC Redistribution (AID 451; calls by dose curve; further: potency means the concentration at half of the fitted maximal effect); conditions: CHO-K1 GR-EFC translocation, beta-gal luminescence, 2 h
# How it was run: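 Translocation of GR-ED fusion to nuclear EA restores b-gal, read by luminescence after 1 h room-temperature detection. Engineered CHO-K1 biosensor cells, 1,000/well, exposed 2 h at 37 C to titrations up to 46 uM final.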
# [23] = molecular target: Cytochrome P450 2C9 (Homo sapiens) (UniProt P11712); test: qHTS Assay for Inhibitors and Substrates of Cytochrome P450 2C9 (AID 883); further: nearly all actives have a fitted effect of over 60% in size
# How it was run: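 Luminescent read-out of deoxyluciferin hydroxylation, normalized to 57uM sulphaphenazole (AC100). Reaction: 10nM enzyme, 100uM Luciferin-H (equal to KM), 25mM KPO4, 10 min compound preincubation, then 60 min with NADPH regeneration, both at 37C.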
# [24] = molecular target: Cytochrome P450 2D6 (Homo sapiens) (UniProt P10635); test: qHTS Assay for Inhibitors and Substrates of Cytochrome P450 2D6 (AID 891); further: potency means the concentration at half of the fitted maximal effect; nearly all actives have a fitted effect of over 60% in size
# How it was run: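 Human CYP2D6 (5 nM) with 30 uM Luciferin-ME EGE (at Km) in 100 mM KPO4, compound preincubated 10 min, then NADPH regeneration system for 60 min at room temperature. Luciferin read by luminescence; normalized to 1.43 uM quinidine.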
# [25] = molecular target: Cytochrome P450 2C19 (Homo sapiens) (UniProt P33261); test: qHTS Assay for Inhibitors and Substrates of Cytochrome P450 2C19 (AID 899); further: potency means the concentration at half of the fitted maximal effect; nearly all actives have a fitted effect of over 60% in size
# Chain of Cytochrome P450 2C19 (Homo sapiens) (P33261 whole entry, looked up): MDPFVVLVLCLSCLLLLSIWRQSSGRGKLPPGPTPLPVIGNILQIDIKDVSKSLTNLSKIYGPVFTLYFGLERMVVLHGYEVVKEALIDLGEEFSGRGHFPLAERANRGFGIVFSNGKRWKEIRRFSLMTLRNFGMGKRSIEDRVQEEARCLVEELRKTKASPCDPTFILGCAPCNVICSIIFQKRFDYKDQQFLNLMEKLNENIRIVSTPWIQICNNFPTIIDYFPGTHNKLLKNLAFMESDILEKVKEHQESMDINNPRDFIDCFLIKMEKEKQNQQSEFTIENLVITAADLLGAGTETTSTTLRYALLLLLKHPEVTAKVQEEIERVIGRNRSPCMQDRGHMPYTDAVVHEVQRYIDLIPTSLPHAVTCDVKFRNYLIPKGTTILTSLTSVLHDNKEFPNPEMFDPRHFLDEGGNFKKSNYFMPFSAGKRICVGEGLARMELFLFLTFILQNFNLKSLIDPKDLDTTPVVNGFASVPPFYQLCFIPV
# How it was run: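 Luminescence readout of luciferin formed from 10uM Luciferin-H EGE (KM level) by 5 nM CYP2C19 in 50mM KPO4. 60 min NADPH-driven reaction at 37C after 10 min compound preincubation; data scaled to 57uM ketoconazole inhibition.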
# [26] = molecular target: Ubiquitin carboxyl-terminal hydrolase 1 (Homo sapiens) (UniProt O94782); test: Inhibitors of USP1/UAF1: Pilot qHTS (AID 504865);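 further: rhodamine fluorescence freed from ubiquitin-rhodamine substrate followed over time; top concentration of the series differs between compounds; nearly all actives have a fitted effect of over 35% in size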
# Chain of Ubiquitin carboxyl-terminal hydrolase 1 (Homo sapiens) (O94782 whole entry, looked up): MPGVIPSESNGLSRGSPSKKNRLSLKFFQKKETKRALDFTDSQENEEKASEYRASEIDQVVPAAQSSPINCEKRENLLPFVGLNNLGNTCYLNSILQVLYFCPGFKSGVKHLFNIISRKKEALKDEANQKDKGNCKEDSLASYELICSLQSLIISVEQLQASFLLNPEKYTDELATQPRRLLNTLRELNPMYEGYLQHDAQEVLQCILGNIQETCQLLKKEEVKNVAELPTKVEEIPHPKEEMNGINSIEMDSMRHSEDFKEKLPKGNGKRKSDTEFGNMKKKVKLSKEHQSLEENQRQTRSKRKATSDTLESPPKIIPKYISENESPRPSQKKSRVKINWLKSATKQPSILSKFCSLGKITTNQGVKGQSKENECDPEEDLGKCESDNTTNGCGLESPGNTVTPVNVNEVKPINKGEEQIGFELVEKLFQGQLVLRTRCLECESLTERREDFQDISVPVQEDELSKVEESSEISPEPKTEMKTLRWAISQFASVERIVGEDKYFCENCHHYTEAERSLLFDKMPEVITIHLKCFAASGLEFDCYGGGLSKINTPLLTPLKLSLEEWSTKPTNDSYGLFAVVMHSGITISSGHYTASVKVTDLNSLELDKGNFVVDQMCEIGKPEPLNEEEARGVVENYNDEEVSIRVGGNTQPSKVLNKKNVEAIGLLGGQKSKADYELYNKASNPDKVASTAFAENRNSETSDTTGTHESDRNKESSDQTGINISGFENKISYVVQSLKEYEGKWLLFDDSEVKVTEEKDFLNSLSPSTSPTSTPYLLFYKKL
# How it was run: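 In 50mM HEPES pH 7.8 containing 0.5mM EDTA, 1mM TCEP, 0.1 mg/ml BSA and 0.01% Tween-20, 1nM USP1/UAF1 is exposed to compound for 15 min, then Ub-Rho (150nM final) is added and fluorescence is read over time.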
# [27] = measured here: cell count channel max response
# [28] = measured here: lipid channel max response
smiles,measurement,setting,value
COc1cc(C=O)c([N+](=O)[O-])cc1OC,Potency,[1],inactive
same,Potency,[2],inactive
same,Potency,[3],inactive
CC(=O)N[C@@H](C(=O)O)C(C)(C)SN=O,"activity change, negative = inhibition",[4]; at 38 µM (top of the series),-1.8% (inactive)
same,"activity change, negative = inhibition",[5]; at 38 µM (top of the series),9.84% (inactive)
same,"activity, negative = inhibition",[6]; at 38 µM (top of the series),2.94% (inactive)
same,Potency,[7],> 46 µM (inactive)
same,Potency,[8],inactive
same,Potency,[9],inactive
same,outcome,[10],inactive
same,outcome,[11],inactive
same,outcome,[12],inactive
same,Potency,[13],inactive
same,Potency,[14],inactive
same,Potency,[15],inactive
same,outcome,[16],inactive
same,outcome,[17],inactive
same,outcome,[18],inactive
same,"activity change, negative = inhibition",[19]; at 57.5 µM (top of the series),9.07% (inactive)
same,max response,[19]; [27],15.4%
same,max response,[19]; [28],28.4%
same,Potency,[20],inactive
same,Potency,[2],inactive
CCCN(CCC)C[C@@H]1CCCCN1CCNC(=O)N1c2ccccc2C(=O)Nc2cccnc21,Potency,[21],25.1 µM (active)
same,Potency,[7],> 46 µM (inactive)
same,Potency,[22],> 46 µM (inactive)
same,Potency,[8],inactive
same,Potency,[23],inactive
same,Potency,[1],inactive
same,Potency,[24],2.51 µM (active)
same,Potency,[25],7.94 µM (active)
same,"activity change, negative = inhibition",[19]; at 57.5 µM (top of the series),-0.0589% (inactive)
same,max response,[19]; [27],-8.98%
same,max response,[19]; [28],-7.53%
same,Potency,[26],inactive
same,Potency,[20],inactive
same,Potency,[2],inactive
CC(C)[N+]1(C)[C@@H]2CC[C@H]1CC(OC(=O)[C@@H](CO)c1ccccc1)C2 (some centres undefined),"activity change, negative = inhibition",[4]; at 17.2 µM (top of the series),-0.347% (inactive)
same,"activity change, negative = inhibition",[5]; at 17.2 µM (top of the series),-41.7% (active)
same,"activity, negative = inhibition",[6]; at 17.2 µM (top of the series),2.01% (inactive)
same,Potency,[8],inactive
same,Potency,[9],inactive
same,"activity change, negative = inhibition",[19]; at 25.7 µM (top of the series),1.72% (inactive)
same,"activity change, negative = inhibition",[19]; at 57.5 µM (top of the series),-6.35% (inactive)
same,max response,[19]; [27],2.23% and -7.97%
same,max response,[19]; [28],5.73% and -12.6%
same,Potency,[20],inactive
same,Potency,[2],inactive
O=[N+]([O-])c1ccc2cn[nH]c2c1,Potency,[22],> 46 µM (inactive)
same,Potency,[1],inactive
same,Potency,[26],inactive
same,Potency,[20],inactive
same,Potency,[2],inactive
same,Potency,[3],inactive
